Records with an inconclusive call do not appear. The source holds several records for some structures; these can differ, active in one and inactive in another. Active and inactive are the calls of the source. How the source made its calls, unless noted: active means hit-call score of the fitted dose curve at least 0.9, where 1 is the maximum; inactive means score below 0.9.
What was measured:
[1] = BSK_3C_TissueFactor: BioMAP Diversity Plus: 3C Assay for Tissue Factor Biomarker Activity (AID 2282997); settings: BioMAP 3C HUVEC, tissue factor biomarker readout; actives raise or lower the signal
Method in brief: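 ELISA read-out of Tissue Factor levels on human umbilical vein endothelium collected 24 h after chemical dosing. Gain or loss of signal was fitted relative to DMSO.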

[2] = BSK_4H_Eotaxin3: BioMAP Diversity Plus: 4H Assay for Eotaxin 3 Biomarker Activity (AID 2283000); settings: primary human endothelial cells (HUVEC); actives raise or lower the signal
Method in brief: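 Chemicals were added to human umbilical vein endothelium cultures, and Eotaxin-3 was quantified by ELISA at 24 h. Values were derived by bidirectional fitting with DMSO serving as negative control and activity baseline.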

[3] = read-out: Interleukin-1 alpha (IL1a), IL1A (gene 3552); experiment: BSK_BE3C_IL1a: BioMAP Diversity Plus: BE3C Assay for Interleukin-1 alpha (IL1a) Biomarker Activity (AID 2283016); settings: primary human bronchial epithelial cells; actives raise or lower the signal
Method in brief: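 Human primary bronchial epithelial cells, 24 h chemical exposure; IL-1a quantified by ELISA, fitted bidirectionally against DMSO. Cytotoxicity assessed in parallel by SRB total-protein staining at the time of measurement.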

[4] = read-out: Monocyte Chemoattractant Protein-1 (MCP1), CCL2 (gene 6347); experiment: BSK_3C_MCP1: BioMAP Diversity Plus: 3C Assay for Monocyte Chemoattractant Protein-1 (MCP1) Biomarker Activity (AID 2283017); settings: primary human endothelial cells (HUVEC); actives raise or lower the signal
Method in brief: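 ELISA read-out of MCP-1 from human umbilical vein endothelial cell cultures harvested 24 h post-dosing. Gain or loss of signal was fitted relative to DMSO.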

[5] = read-out: Interleukin-8 (IL8), CXCL8 (gene 3576); experiment: BSK_3C_IL8: BioMAP Diversity Plus: 3C Assay for Interleukin-8 (IL8) Biomarker Activity (AID 2283020); settings: primary human endothelial cells (HUVEC); actives raise or lower the signal
Method in brief: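 Primary human umbilical vein endothelial cells were dosed for 24 h. IL-8 was quantified by ELISA and fitted bidirectionally against DMSO. Cytotoxicity was assessed in parallel cultures by SRB staining at 560 nm.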

[6] = read-out: Monokine induced gamma interferon (MIG), CXCL9 (gene 4283); experiment: BSK_3C_MIG: BioMAP Diversity Plus: 3C Assay for Monokine induced gamma interferon (MIG) Biomarker Activity (AID 2283021); settings: primary human endothelial cells (HUVEC); actives raise or lower the signal;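 on AC50: MIG protein level measured by immunoassay in the treated endothelial cultures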
Method in brief: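 HUVEC primary endothelial cultures dosed with chemical; MIG quantified by ELISA at 24 h. Data fitted bidirectionally against DMSO control, with parallel SRB total-protein staining for cytotoxicity.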

[7] = BSK_3C_SRB: Viability Assessment in the BioMAP Diversity Plus: 3C Assay (AID 2283023); settings: primary human endothelial cells (HUVEC);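 further: fitted both ways against DMSO so a hit may be signal rise or drop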
Method in brief: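 Absorbance at 560 nm of sulforhodamine B-stained (0.1%) total protein served as a cytotoxicity readout in human umbilical vein endothelial cells, 24 h after chemical treatment. Signal was fitted bidirectionally relative to DMSO.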

[8] = BSK_3C_Vis: BioMAP Diversity Plus: 3C Assay for Morphology Visualization (AID 2283025); settings: primary human endothelial cells (HUVEC);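 further: fitted both ways so gain or loss versus DMSO counts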;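 on AC50: light microscopy image of cell morphology used as background control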
Method in brief: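 Human umbilical vein endothelial cell morphology was inspected by light microscopy 24 h after chemical dosing; scored bidirectionally relative to DMSO.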

[9] = read-out: Pselectin, SELP (gene 6403); experiment: BSK_4H_Pselectin: BioMAP Diversity Plus: 4H Assay for Pselectin Biomarker Activity (AID 2283026); settings: primary human endothelial cells (HUVEC); actives raise or lower the signal
Method in brief: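 Primary human umbilical vein endothelial cells were treated 24 h, and cell-surface P-selectin was then quantified by ELISA. Bidirectional fit versus DMSO; cytotoxicity checked in parallel cultures by SRB total-protein staining.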

[10] = BSK_4H_SRB: Viability Assessment in the BioMAP Diversity Plus: 4H Assay (AID 2283027); settings: primary human endothelial cells (HUVEC);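 further: cells exposed to compound for 24 h before staining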;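 on AC50: curves fitted both ways versus DMSO so AC50 may be loss or gain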
Method in brief: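 Absorbance at 560 nm of SRB-stained total protein served as the viability read-out in confluent primary human umbilical vein endothelium 24 h after chemical treatment. Curves were fitted bidirectionally against DMSO as negative control.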

[11] = read-out: Urokinase-type plasminogen activator receptor (uPAR), PLAUR (gene 5329); experiment: BSK_4H_uPAR: BioMAP Diversity Plus: 4H Assay for Urokinase-type plasminogen activator receptor (uPAR) Biomarker Activity (AID 2283030); settings: primary human endothelial cells (HUVEC); actives raise or lower the signal
Method in brief: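 Cell-surface uPAR ELISA signal, measured 24 h after dosing human umbilical vein endothelial cells, was analyzed with bidirectional fitting relative to DMSO. Parallel SRB staining of total protein tracked overt cytotoxicity.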

[12] = read-out: Human Leukocyte Antigen - DR isotype (HLADR), HLA-DRA (gene 3122); experiment: BSK_BE3C_HLADR: BioMAP Diversity Plus: BE3C Assay for Human Leukocyte Antigen - DR isotype (HLADR) Biomarker Activity (AID 2283032); settings: primary human bronchial epithelial cells; actives raise or lower the signal
Method in brief: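 Human primary bronchial epithelial cells (BE3C system) exposed to compound for 24 hours; cell-surface HLA-DR measured by ELISA, fitted bidirectionally relative to DMSO. Total protein by SRB in parallel cultures tracked cytotoxicity.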

[13] = molecular target: Estrogen receptor beta (Homo sapiens) (UniProt Q92731); experiment: OT_ER_ERbERb_1440: Odyssey Thera (OT) 24-hour HEK293T Protein-Complementation Assay for Estrogen Receptor-beta/-beta Homodimer (AID 2283380; active means hit-call score of the fitted dose curve at least 0.9, where 1 is the maximum;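 further: fluorescence gain from ER beta LBD homodimer complementation read by laser scanning cytometry; scored as signal increase over DMSO baseline for both agonists and antagonists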)
Estrogen receptor beta (Homo sapiens), sequence (Q92731 whole entry, looked up, the tested form may be a part): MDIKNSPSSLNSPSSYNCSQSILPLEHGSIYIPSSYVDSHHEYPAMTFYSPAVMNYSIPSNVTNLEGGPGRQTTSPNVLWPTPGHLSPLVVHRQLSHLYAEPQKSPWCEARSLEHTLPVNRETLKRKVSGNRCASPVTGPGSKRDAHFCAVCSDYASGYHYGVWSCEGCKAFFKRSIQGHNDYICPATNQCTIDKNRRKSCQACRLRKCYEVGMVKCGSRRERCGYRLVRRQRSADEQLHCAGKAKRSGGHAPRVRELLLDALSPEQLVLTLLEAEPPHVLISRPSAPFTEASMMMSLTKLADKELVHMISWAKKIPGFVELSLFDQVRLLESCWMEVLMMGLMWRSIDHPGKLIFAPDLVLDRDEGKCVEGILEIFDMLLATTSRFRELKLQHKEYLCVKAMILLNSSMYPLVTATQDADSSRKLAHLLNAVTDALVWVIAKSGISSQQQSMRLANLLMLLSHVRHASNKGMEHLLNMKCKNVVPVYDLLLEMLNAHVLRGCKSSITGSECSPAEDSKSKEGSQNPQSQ
Method in brief: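 Fluorescence increase, nuclear for agonists or whole-cell for antagonists, relative to DMSO vehicle, quantified by laser scanning cytometer after fixation and Draq5 staining. Readout from 24 h treatment of HEK293T cells carrying complementation-paired ER beta LBD (aa 310-547).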

[14] = ACEA_AR_antagonist_AUC_viability: ACEA Biosciences xCELLigence Real-Time Cell Analysis on Androgen Receptor Antagonism for Viability (AID 2283776; active means hit-call score of the fitted dose curve at least 0.9, where 1 is the maximum;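 further: 22Rv1 human prostate cancer cells growing on impedance electrode plates; area under impedance growth curve at 80 h after dosing as viability; hits lower the growth signal relative to DMSO meaning cytotoxicity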)
Method in brief: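 Real-time electrical impedance tracks 22Rv1 proliferation after continuous compound exposure (top 100 uM final, 1:4 steps, 8 concentrations). The 80 h area-under-curve serves as the cytotoxicity readout relative to DMSO.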

[15] = molecular target: Oxysterols receptor LXR-alpha (Homo sapiens) (UniProt Q13133); experiment: ATG_LXRa_TRANS: Attagene TRANS-FACTORIAL HepG2 Assay for human Liver X Receptor alpha (LXRa) (AID 2282980; active means hit-call score of the fitted dose curve at least 0.9, where 1 is the maximum); settings: HepG2 Attagene TRANS reporter, LXRa transactivation
Oxysterols receptor LXR-alpha (Homo sapiens), sequence (Q13133 whole entry, looked up, the tested form may be a part): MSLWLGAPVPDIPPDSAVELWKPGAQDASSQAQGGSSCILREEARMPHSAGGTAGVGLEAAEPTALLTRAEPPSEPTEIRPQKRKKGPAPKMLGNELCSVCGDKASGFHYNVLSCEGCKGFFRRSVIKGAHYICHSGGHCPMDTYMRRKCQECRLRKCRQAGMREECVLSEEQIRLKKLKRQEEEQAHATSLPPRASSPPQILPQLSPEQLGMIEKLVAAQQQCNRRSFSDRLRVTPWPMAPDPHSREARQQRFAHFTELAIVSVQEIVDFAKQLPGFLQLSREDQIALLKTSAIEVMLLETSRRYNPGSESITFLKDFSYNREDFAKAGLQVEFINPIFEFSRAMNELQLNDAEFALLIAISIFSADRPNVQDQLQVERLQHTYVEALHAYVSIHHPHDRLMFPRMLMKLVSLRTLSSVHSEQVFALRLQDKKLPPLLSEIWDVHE
Method in brief: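 Transfect HepG2 with GAL4-UAS multiplex reporter constructs (TRANS format, chimeric receptor-GAL4); treat 24 h; extract RNA, reverse-transcribe, PCR-amplify, FAM-label, HpaI-digest; resolve fragments by capillary electrophoresis. Upward response vs DMSO.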

[16] = molecular target: human RAR-related Orphan Receptor beta (RORb), RORB (gene 6096) (UniProt Q92753); experiment: ATG_RORb_TRANS: Attagene TRANS-FACTORIAL HepG2 Assay for human RAR-related Orphan Receptor beta (RORb) (AID 2283010; active means hit-call score of the fitted dose curve at least 0.9, where 1 is the maximum)
human RAR-related Orphan Receptor beta (RORb), RORB (gene 6096), sequence (Q92753 whole entry, looked up, the tested form may be a part): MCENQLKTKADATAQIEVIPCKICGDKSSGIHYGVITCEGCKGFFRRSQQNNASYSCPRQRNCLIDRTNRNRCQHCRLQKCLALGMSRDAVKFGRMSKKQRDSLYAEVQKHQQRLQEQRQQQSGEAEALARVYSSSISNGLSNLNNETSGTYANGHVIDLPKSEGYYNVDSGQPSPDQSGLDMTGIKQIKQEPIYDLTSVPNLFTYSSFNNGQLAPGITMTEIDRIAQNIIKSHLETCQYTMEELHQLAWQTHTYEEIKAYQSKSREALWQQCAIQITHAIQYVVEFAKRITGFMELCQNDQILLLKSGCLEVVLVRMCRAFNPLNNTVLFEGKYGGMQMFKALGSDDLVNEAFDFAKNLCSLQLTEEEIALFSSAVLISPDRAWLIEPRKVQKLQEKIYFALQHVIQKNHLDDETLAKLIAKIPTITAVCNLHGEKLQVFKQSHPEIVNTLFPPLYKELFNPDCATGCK
Method in brief: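 HepG2 cells transiently transfected with GAL4-UAS reporter units expressing chimeric NR-Gal4 protein; reporter mRNA measured 24 h after dosing by RT-PCR, 6-FAM labelling and capillary electrophoresis. Gain-of-signal fitted relative to DMSO baseline.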

[17] = molecular target: Bile acid receptor (Homo sapiens) (UniProt Q96RI1); experiment: ATG_FXR_TRANS: Attagene TRANS-FACTORIAL HepG2 Assay for Farnesoid X Receptor (FXR) (AID 2282979; active means hit-call score of the fitted dose curve at least 0.9, where 1 is the maximum;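 further: hits raise reporter mRNA above DMSO so AC50 marks FXR activation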); settings: HepG2 Attagene TRANS FXR-GAL4 reporter transcription
Bile acid receptor (Homo sapiens), sequence (Q96RI1 whole entry, looked up, the tested form may be a part): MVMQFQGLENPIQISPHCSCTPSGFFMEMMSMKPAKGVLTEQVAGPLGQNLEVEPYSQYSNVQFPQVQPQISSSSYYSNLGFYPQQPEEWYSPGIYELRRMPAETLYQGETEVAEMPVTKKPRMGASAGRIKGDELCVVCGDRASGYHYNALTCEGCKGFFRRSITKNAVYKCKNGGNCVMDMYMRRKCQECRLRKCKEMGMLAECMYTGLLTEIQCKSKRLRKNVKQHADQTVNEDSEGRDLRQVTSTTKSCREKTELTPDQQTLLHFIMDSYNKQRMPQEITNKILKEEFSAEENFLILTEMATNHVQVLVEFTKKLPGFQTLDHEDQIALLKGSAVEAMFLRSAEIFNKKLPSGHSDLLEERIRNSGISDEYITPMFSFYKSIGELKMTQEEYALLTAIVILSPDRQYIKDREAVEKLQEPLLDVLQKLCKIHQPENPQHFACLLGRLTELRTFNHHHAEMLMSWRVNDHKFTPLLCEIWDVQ
Method in brief: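 Transient transfection of HepG2 with multiplexed GAL4-UAS reporter units; exogenous FXR-GAL4 chimera. Dose 24 h → TriZol RNA → oligo(dT) RT → PCR, 6-FAM primer extension, HpaI cut → CE. Gain vs DMSO.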

[18] = CCTE_Harrill_HTTr_Viability_MCF7: CCTE's 6-hour Cell Viability Assessment for the High-Throughput Transcriptomics (HTTr) Platform, in MCF-7 cells cultured in DMEM + 10% fetal bovine serum, Harrill Lab (AID 2284010)
Method in brief: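 MCF-7 cells in DMEM + 10% FBS, 384-well, exposed 6 h to an eight-point dilution series. Membrane integrity scored by high-content imaging of propidium iodide exclusion; bidirectional fit versus DMSO.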

Measured: AC50

CC1(C)[C@H](C(=O)O[C@H](C#N)c2cccc(Oc3ccccc3)c2)[C@@H]1C=C(Br)Br
inactive: [1] | [2] | [3] | [4] | [5] | [6] | [7] | [8] | [9] | [10] | [11] | [12] | [13] | [14]
active: [2] 0.3 µM | [11] 5.23 µM | [14] 50 µM

Nc1ccccc1
inactive: [15] | [14]

O=C(NCNC(=O)NC1C(=O)NC(=O)N1CO)NC1C(=O)NC(=O)N1CO (centres undefined)
inactive: [16] | [13] | [14]

CC(=O)c1cc2c(cc1C)C(C)(C)C(C)CC2(C)C (centres undefined)
inactive: [17] | [14] | [18]
active: [13] 12.5 µM

CCc1cc(C)cc(CC)c1-c1c(OC(=O)C(C)(C)C)n2n(c1=O)CCOCC2
active: [2] 20 µM | [5] 0.0209 µM | [12] 3.97 µM
not listed: [13] | [14] | [15] | [16] | [17]
inactive: all other assays above

C=COCCCl
inactive: [17] | [15] | [16] | [18]

N#CC(c1ccccc1)c1ccccc1
inactive: [17]

C[C@]12CCC(=O)C(O)=C1CC[C@@H]1[C@@H]2CC[C@]2(C)C(=O)CC[C@@H]12
inactive: [15]

O=C1C=CC(=O)C=C1
active: [1] 33.2 µM | [2] 20 µM | [3] 33 µM | [4] 20 µM | [5] 32.9 µM | [6] 35.6 µM | [7] 28 µM | [8] 8.8 µM | [9] 14.1 µM | [10] 28.7 µM | [12] 27 µM
inactive: [1] | [3] | [4] | [5] | [6] | [7] | [8] | [9] | [10] | [11] | [12] | [18]

Cc1ccc(C)c2ccccc12
inactive: [15] | [13]

CCC[N+](=O)[O-]
inactive: [16]

CC1(C)CC(=O)CC(C)(C)N1[O]
inactive: [17]

CN(N=O)c1ccccc1
inactive: [17] | [16]

Reference: PubChem BioAssay (EPA / NIEHS)
